# Hit rate of the full screen: of about 310,000 compounds, about 11,000 (3.5%) were called active. Not shown: some 4% with an inconclusive outcome. For the sample, actives were picked, then their nearest neighbours and some compounds at random. Values without a mark were called inactive. Calls follow the shape of the dose curve; as a rule, active = well fitted inhibition curve with a large enough effect; inconclusive = small, poorly fitted or top-dose-only effect, or another doubt; inactive = no such curve, though single readings can be large or run the other way.
# Target: 4'-phosphopantetheinyl transferase ffp (Bacillus subtilis) (UniProt Q9F4F7)
# Assay: qHTS Assay for Inhibitors of Bacillus subtilis Sfp phosphopantetheinyl transferase (PPTase);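 also: the enzyme is Sfp with the accession as filed and its product quenches rhodamine fluorescence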;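 as to largest response in the series, negative = inhibition: 0% = enzyme reaction without inhibitor and -100% = no enzyme wells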
# Conditions: Biochemical Sfp PPTase activity
# In short: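 Buffer: 50 mM Hepes-Na pH 7.6, 10 mM MgCl2, 0.01% Nonidet P-40, 0.01% BSA. Enzyme 15 nM, pre-exposed to compound 15 min; substrates then added and fluorescence change tracked over 30 min.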
# Potency is read from the fitted curve at half-maximal effect.
Structure (SMILES),"largest response in the series, negative = inhibition",Potency
CCN(CC)C(=O)CN(c1cccc([N+](=O)[O-])c1)S(=O)(=O)c1ccccc1,19.8%,–
O=c1oc2ccccc2c(CNc2ccccc2)c1[N+](=O)[O-],5.08%,–
Fc1ccc(-c2ccc(NCCN3CCOCC3)nn2)cc1,19.2%,–
NC(=O)C1CCN(CC(O)CSc2ccc(F)cc2)CC1 (stereo unspecified),0.977%,–
COc1cc(C)cc(CN2CCC(Cc3ccccc3)CC2)c1O,15.6%,–
CCc1nnc(NC(=O)/C=C/c2ccc(C)o2)s1,1.89%,–
Cc1cc(C)c2nc(-c3ccco3)cc(C(=O)O)c2c1,–,20 µM (active)
N#CCc1ccc(NC(=O)c2ccccc2C(=O)Nc2ccc(CC#N)cc2)cc1,5.96%,–
Cc1occc1C(=O)NC1CCCN(Cc2ccc(CC(C)C)cc2)C1 (stereo unspecified),10%,–
O=C(c1cc(C(=O)N2CCN(c3ccc(F)cc3)CC2)cc([N+](=O)[O-])c1)N1CCN(c2ccc(F)cc2)CC1,21.7%,–
Cc1cc(C)c2c(=O)[nH]c(SCC(=O)Nc3ccc(Br)cc3)nc2n1,1.73%,–
COC(=O)CCc1ccccc1S(=O)(=O)N(CCC(=O)OC)Cc1ccccc1,-14.7%,–
COc1ccc(/C(O)=C2/C(=O)C(=O)N(CCCN(C)C)C2c2ccccc2)cc1OC (stereo unspecified),6.96%,–
NC(=O)c1nsc(C(=O)N(CCCN2CCOCC2)C(C(=O)NC2CCCCC2)c2ccc(Cl)cc2)c1N (stereo unspecified),15%,–
Nc1ccc2nc3c(=O)[nH]c(=S)[nH]c3nc2c1,–,8.91 µM (active)
O=S(=O)(c1ccc(NC(=S)NN=C(C2CC2)C2CC2)cc1)N1CCOCC1,–,44.7 µM (active)
S=c1[nH]c(-c2cccs2)cn1-c1ccccc1,–,15.8 µM (active)
CC1(c2ccc3ccccc3c2)NC(=O)NC1=O (stereo unspecified),12%,–
O=C(NCc1ccco1)C(c1ccncc1)N(C(=O)Cn1nnc2ccccc21)c1ccccc1 (stereo unspecified),18%,–
NC(=O)C1CC(=O)N(c2ccc(OCC(=O)NCc3ccccc3)cc2)C1 (stereo unspecified),23.9%,–
Cc1cccc(NC(=O)C(C)SCc2ccccc2)c1 (stereo unspecified),3.73%,–
O=C(Nc1ccncc1)Nc1ccc(F)cc1,14.5%,–
COc1ccc(N2CCN(Cc3cc(=O)oc4ccc5ccccc5c34)CC2)cc1,4.08%,–

Structure (SMILES),"largest response in the series, negative = inhibition",Potency
CC(C)OC(=O)c1cc(NC(=O)C2C3CCC(O3)C2C(=O)O)cc(C(=O)OC(C)C)c1 (stereo unspecified),12.5%,–
COc1ccc(Cl)cc1-n1c(=S)sc2c(=O)n(-c3ccc(F)cc3)c(SCC(=O)O)nc21,–,14.1 µM (active)
Cc1ccc(S(=O)(=O)/N=C(/Nc2ccccn2)c2ccc(Cl)cc2)cc1,-17.5%,–
O=S(=O)(NC1CCCCC1N1CCC(O)CC1)c1ccc(Cl)cc1 (stereo unspecified),10.1%,–
Cc1csc(NC(=O)NC2(C(F)(F)F)Oc3ccccc3O2)n1,–,8.91 µM (active)
O=C(NNC(=S)Nc1ccc(Br)cc1Cl)c1ccco1,12.1%,–
COc1ccc(CCN2C(=O)CC(N3CCC(C(N)=O)CC3)C2=O)cc1OC (stereo unspecified),–,50.1 µM (active)
Cn1c(CNc2nc(-c3ccccc3)cs2)nnc1SCC(=O)c1ccccc1,3.73%,–
CCOCCOC(=O)C(C)Oc1ccc(Oc2ncc(C(F)(F)F)cc2Cl)cc1 (stereo unspecified),-1.26%,–
CCOC(=O)c1c(C)[nH]c(=S)c(C#N)c1-c1ccccc1,–,79.4 µM (active)
Cc1cc(=O)oc2c1ccc1ccccc12,3.98%,–
CC(C)C[C@@H](COc1ccccc1)N1CCN(CC(C)C)CCC1=O,3.76%,–
CN(C)CCCNC(=O)c1cc(C(=O)Cc2ccc(Cl)cc2)c[nH]1,3.87%,–
c1ccc2c(C[n+]3csc4ccccc43)cccc2c1,–,44.7 µM (active)
CC(=O)Nc1ccc(/C=N/NC(=O)c2cccs2)cc1,9.99%,–
CCC(=O)Nc1sc(C(=O)N2CCCCC2)c(C)c1C#N,8.83%,–
O=C(O)c1ccc(/C=C2\SC(=S)N(NC(=O)c3ccc(Br)cc3)C2=O)cc1,-5.87%,–
O=C(Nc1ccccc1C(=O)Nc1ccncc1)c1ccc([N+](=O)[O-])cc1,4.06%,–
CCOC(=O)c1[nH]c2c(c1-c1ccccc1)C(=O)CC(c1ccc(Cl)cc1)C2 (stereo unspecified),5.24%,–
Cc1cccc(NC(=O)N2CCCCCC2)c1C,3.74%,–
c1ccc2nc(C3=NCCN3)cnc2c1,2.82%,–
O=C(NN1C(=O)C2C(C1=O)C1C=CC2C12CC2)c1ccccc1Cl (stereo unspecified),12.4%,–
CCOC(=O)C1(Cc2ccccc2C)CCCN(C(=O)c2ccc(COC)o2)C1 (stereo unspecified),-22.7%,–

Structure (SMILES),"largest response in the series, negative = inhibition",Potency
O=C(NCCCN1CCOCC1)c1cc2c(s1)CCC2,23.9%,–
O=c1c(O)c(Br)ccc2c(Br)c(O)c(O)c(O)c12,–,44.7 µM (active)
O=S(=O)(c1ccc(Cl)cc1)c1nc(-c2ccco2)oc1N1CCCCC1,-3.63%,–
COc1ccc(C2=NN(C(C)=O)C(c3ccccc3)C2)cc1 (stereo unspecified),9.33%,–
O=C1/C(=C\c2ccsc2)NC(=S)N1c1ccccc1,4.5%,–
CCOC(=O)c1csc(CCNC(=O)c2oc3c(Cl)cc(C)cc3c2C)n1,-19.2%,–
CCCCCCC(O)(CCN1CCCCC1)c1ccccc1 (stereo unspecified),9.61%,–
COc1ccc(Cl)cc1NS(=O)(=O)c1cccc(C(=O)NCC2CCCO2)c1 (stereo unspecified),12.9%,–
O=C(Nc1ccccc1)Nc1ccc(C(F)(F)F)cn1,11.2%,–
COC(OC)c1ccnc(SCc2ccccc2Cl)n1,-3.61%,–
CCOc1ccc(C(=O)COC(=O)c2ccc(-n3cnnn3)cc2)cc1,8.76%,–
CCCCC(c1nnnn1CS(=O)(=O)c1ccc(C)cc1)N1CCC(C(N)=O)CC1 (stereo unspecified),13.9%,–
CC(=O)c1ccc(S(=O)(=O)NCc2nnnn2-c2ccccc2)cc1,25.6%,–
Cc1ccc(/C=N/NC(=O)c2cc3ccccc3cc2O)o1,13.6%,–
COc1ccc2c(CC(=O)N3CCc4cc(OC)c(OC)cc4C3)coc2c1,1%,–
CC(=O)N1CCN(c2ccc(NCc3ccc(C(C)C)cc3)cc2)CC1,–,50.1 µM (active)
COc1cc2c(cc1OC)CN(C(=O)c1cc(S(=O)(=O)N3CCCCC3)ccc1Cl)CC2,8.46%,–
CN(CC(=O)NCCN1CCOCC1)S(=O)(=O)c1ccc(F)cc1,16.5%,–
O=C(NC1CCCCC1)c1cc(C2CC2)on1,2.59%,–
O=C(NC1CCCCCCC1)c1cccs1,-20.5%,–
Cc1onc(-c2ccccc2)c1C(=O)N1CCN(S(=O)(=O)c2ccccc2C(F)(F)F)CC1,21.8%,–
O=C(C1CCCO1)N1CCN(S(=O)(=O)c2ccc(Br)cc2)CC1 (stereo unspecified),-3.46%,–
Brc1ccc(-c2csc(N/N=C/c3ccc4c(c3)OCO4)n2)cc1,–,2.82 µM (active)

Structure (SMILES),"largest response in the series, negative = inhibition",Potency
CCc1ccc2nc(N(CCCN(C)C)C(=O)c3ccc4c(c3)OCCO4)sc2c1,-7.75%,–
CC1CCN(C(=S)c2cccc([N+](=O)[O-])c2)CC1,–,44.7 µM (active)
Cc1cccc(C)c1NC(=O)COC(=O)c1ccccc1O,-13%,–
O=C(Nc1ccc(C(=O)N2CCCCC2)cc1)c1cccc([N+](=O)[O-])c1,17.2%,–
CCC(C)[C@H](NC(=O)N1c2ccccc2NC(=O)[C@@H]1C(C)C)C(=O)N[C@@H](Cc1ccccc1)C(=O)O (stereo partly specified),13.4%,–
N#Cc1ccsc1NC(=O)CN1CCN(S(=O)(=O)c2cc(Cl)ccc2Cl)CC1,-21.5%,–
O=C(O)c1n[nH]nc1-c1ccccc1,–,70.8 µM (active)
COc1cccc(CNC(=O)CN(C)S(=O)(=O)c2ccc3c(c2)c(=O)n(C)c(=O)n3C)c1,-4.3%,–
CCc1ccc(-c2cc(C(=O)NCc3ccco3)c3ccccc3n2)s1,–,31.6 µM (active)
O=C1c2ccccc2C(=O)N1c1cccc2ccccc12,4.99%,–
COc1ccc(NC(=O)c2ccco2)cc1NC(=O)c1ccc(C#N)cc1F,6.39%,–
CCCCc1nnc(NC(=O)CSc2nc(C)cc(=O)[nH]2)s1,9.76%,–
Cn1c(Cc2cccs2)nnc1SCC(=O)Nc1ccccc1,11.4%,–
Cc1ccc(S(=O)(=O)N/N=C\c2cc3c(cc2[N+](=O)[O-])OCO3)cc1,-17.6%,–
COc1ccccc1NC(=O)C(C)OC(=O)CC1CCCC1 (stereo unspecified),16.2%,–
COc1ccc2oc(=N)c(C(=O)Nc3ccc(Br)cc3)cc2c1,17.1%,–
COC(=O)[C@@]1(Cc2ccccc2)[C@H]2c3cc(C(=O)N4CCCC4)n(Cc4ccc(C)o4)c3C[C@H]2CN1C(=O)c1ccccc1,–,56.2 µM (active)
Cc1nnc(SCC(=O)Nc2cccc(N)c2)n1-c1ccccc1,20%,–
Cc1ccc(C)c(S(=O)(=O)N2CCCOC2CNC(=O)C(=O)NC2CCCCC2)c1 (stereo unspecified),11.5%,–
COc1ccccc1N1CCN(S(=O)(=O)c2ccc3c(c2)NC(=O)CS3)CC1,7.23%,–
CSc1cccc(NC(=O)CN2C(=O)COc3ccc(S(=O)(=O)N4CCOCC4)cc32)c1,10.2%,–
COc1ccc(/C=C/c2noc(-c3ccccc3OC(C)=O)n2)cc1,-16%,–

# Reference: PubChem BioAssay AID1490 (National Center for Advancing Translational Sciences (NCATS), 2009)
